This is an account of results in PubChem BioAssay (NCI).

Common to all, as to assay: NCI-60 one-dose screen, 48 h (100 = growth as untreated, 0 = no growth, -100 = all killed)
Conditions in all cases: 10 µM unless noted

Assay [1] concerns NCI-H23 lung.
Assay [2] has as its system NCI-H226 lung.
Assay [3] concerns NCI-H322M lung.
The subject of assay [4] is HOP-62 NSCLC.
Assay [5] has as its system NCI-H460 lung.
Assay [6] concerns HOP-92 NSCLC.
The subject of assay [7] is NCI-H522 lung.
In assay [8] the test system is A549/ATCC NSCLC.
The test system of assay [9] is 786-0 renal.
Assay [10] deals with COLO 205 colon.
Assay [11] deals with DU-145 prostate.
In assay [12] the test system is K-562 leukemia.
Assay [13] concerns MALME-3M melanoma.
Assay [14] has as its system MDA-MB-231 breast.
In assay [15] the test system is RXF 393 renal.
The subject of assay [16] is SF-268 CNS.
For assay [17], the system named is SF-295 CNS.
In assay [18] the test system is SF-539 CNS.
In assay [19] the test system is UACC-257 melanoma.
In assay [20] the test system is M14 melanoma.

SMILES strings stand for the structures. This is part of a sample that, as a whole, favours compounds with a hit. Of some 83,000 tested, about 20% had one in any assay.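 For each line, cells grew in 96-well plates with the test compound present at a single concentration for 48 hours.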 A number with no mark means an inactive call. Activity calls are given as the source filed them. Rule for the calls: active = growth percent below 10; inactive = the rest.

Regarding `OCNc1ccc(-n2cnc3cc(-c4ccc(O)cc4)ccc32)cc1C(F)(F)F`, the growth in assay [1] is 27%; in assay [2], 51%; in assay [3], 46.3%; in assay [4], 34.9%; in assay [5], 9.72% (active); in assay [6], 65.1%. For the same molecule, the growth is -15.7% (active) in [7]; 22.4% in assay [8]; 22.7% in [9]; 43.5% in assay [10]; 28.6% in [11]; 17.2% in assay [12]. Besides, the growth was 26.6% in assay [13]; 38.6% in assay [14]; 47.5% in [15]; 24.7% in [16]; 4.48% (active) in [17]; 23.5% in [18]. Further, the growth in assay [19] was 58.4%; in assay [20], 11.9%.
As for `COc1ccc2nc(Nc3cccc(NC(=O)c4ccc(CN5CCCN(C)CC5)c(C(F)(F)F)c4)c3)ccc2c1`, the growth in assay [1] is -71.9% (active); in assay [2], -39.8% (active); in [3] it was -86.4% (active); in [4], -47.3% (active); in [5] it was 8.75% (active); in [6], -53.1% (active). For the same molecule, the growth in assay [7] was -50.7% (active); in assay [8], -24.8% (active); in [9] it was -73.4% (active); in assay [10], -31.7% (active); in assay [11], -54.2% (active); in [12], -18.6% (active). In addition, the growth is -58.3% (active) in [13]; -82.9% (active) in assay [15]; -9.02% (active) in assay [16]; -53.9% (active) in assay [17]; -56.2% (active) in [18]; -34% (active) in assay [19]. In addition, the growth in [20] is -49.4% (active).
Regarding `CCOc1ccc(-c2c(C#N)c(-c3ccc(Cl)cc3)nc3n[nH]c(-c4ccc(Cl)cc4)c23)cc1OC`, the growth in assay [1] is 70.1%; in assay [2], 59.1%; in [3], 77.1%; in assay [4], 68.7%; in assay [5], 42.3%; in assay [6], 36.7%. Besides, the growth in assay [7] is 64.9%; in assay [8], 55.4%; in assay [9] it was 65.3%; in assay [10], 29%; in assay [11] it was 64.9%; in assay [12] it was 9.47% (active). The growth was 46.7% in assay [13]; 47.4% in assay [15]; 72.9% in assay [16]; 75.7% in [17]; 62.6% in assay [18]; 54.4% in [19]. For the same molecule, in [20], the growth is 60%.
`CSc1ccc(C(=O)Nc2ccc3nn(/C(C#N)=C/c4ccccn4)nc3c2)cc1`: the growth in [1] is -84% (active); in [2], -59.2% (active); in assay [3], 15.4%; in assay [4] it was -46.2% (active); in assay [5] it was -54.9% (active); in assay [6] it was -48.5% (active). Further, the growth is -87.9% (active) in assay [7]; 10.6% in assay [8]; -95.5% (active) in assay [9]; -86.1% (active) in assay [10]; -97% (active) in assay [11]; -1.86% (active) in [12]. Further, the growth in [13] is -82.1% (active); in assay [15], -94.6% (active); in [16], -26.3% (active); in assay [17], -49% (active); in assay [18], -88.3% (active); in assay [19], -67.6% (active). Besides, the growth in assay [20] was -76.8% (active).
With `N#Cc1cnn(C(=O)c2ccccc2Br)c1NC(=O)c1ccc(Br)cc1Cl`, the growth in assay [1] is 104%; in assay [2] it was 99.2%; in assay [3] it was 100%; in assay [4], 97.9%; in [5] it was 105%; in assay [6], 111%. Moreover, the growth is 102% in assay [7]; 93.9% in [8]; 95.8% in assay [9]; 102% in assay [10]; 108% in assay [11]; 105% in [12]. Further, the growth was 95.8% in assay [13]; 100% in assay [15]; 116% in [16]; 94.9% in [17]; 96.9% in [18]; 98.5% in assay [19]. Moreover, the growth in [20] is 101%.
`CC(=O)Nc1cccc(Nc2nccc(N[C@@H](C)c3ccccc3)n2)c1`: the growth in assay [1] is 18.2%; in assay [2], 34.7%; in assay [3], 40.6%; in [4], 8.72% (active); in [5] it was 5.42% (active); in [6] it was 45%. The growth was -43.4% (active) in [7]; 16.4% in assay [8]; 26.6% in [9]; -3.46% (active) in assay [10]; 24.8% in [11]; 7.64% (active) in assay [12]. Further, the growth in [13] was 28.7%; in [15], 21.2%; in assay [16], 27.6%; in assay [17], -8.12% (active); in assay [18], 9.09% (active); in assay [19] it was 40.5%. For the same molecule, the growth in assay [20] is 22.6%.
Consider `COc1cc(CNC(=O)/C=C/c2ccc3c(c2)OCO3)ccc1OCc1cn(-c2cccc(C(F)(F)F)c2)nn1`, for which the growth in [1] was 1.63% (active); in [2], -44.8% (active); in assay [3] it was 26.4%; in assay [4], 1.47% (active); in [5], 29.2%; in [6], -37.5% (active). Moreover, the growth in [7] is 27%; in [8], -3.39% (active); in assay [9] it was -44.7% (active); in assay [10] it was 25.3%; in [11], 30%; in assay [12], 24.7%. Further, the growth is -11.9% (active) in [13]; -28.9% (active) in [15]; 39% in assay [16]; -20.7% (active) in [17]; -81.2% (active) in assay [18]; 18.1% in assay [19]. Also, in assay [20], the growth was 4.8% (active).
